The source of these data is the supplement of paper PMC13380429.

Structures can show the parent of a compound that is named as a salt.

In experiment [1] the test system is Vero E6 infected with SARS-CoV-2. The experiment can be described thus: morphology score (similarity to uninfected cells); higher = more like uninfected cells. The following applies: 24 h.
Experiment [2] has the same test system. The experiment can be described thus: SARS-CoV-2 infection rate relative to infected DMSO; higher = more infection, active = 60 or less. The note with it: 24 h.

The molecule `CC(C)CCNc1ncccc1C(=O)N1CCN(Cc2ccccc2)CC1` (10 µM) yielded a morphology score in experiment [1] of -0.0116. Moreover, the SARS-CoV-2 infection rate in experiment [2] is 114% (inactive).
For the molecule `COC(=O)/C=C/c1cccc(N(Cc2ccc(-c3ccc(N(C)C)cc3)cc2)C(=O)C2CCCCC2)c1` [fexaramine] (10 µM), the morphology score in experiment [1] worked out at 0.272. Moreover, the SARS-CoV-2 infection rate in experiment [2] was 86% (inactive).
For `Oc1ccnc2cc(Cl)ccc12` [chloroxoquinoline] (10 µM) the same measures were 0.159 and 99.5% (inactive).
As for `OC(CCN1CCCCC1)(c1ccccc1)c1ccccc1` [pridinol] (10 µM), the morphology score in experiment [1] was 0.0166. In addition, the SARS-CoV-2 infection rate in experiment [2] is 108% (inactive).
The corresponding values for `CC[C@@]1(O)C(=O)OCc2c1cc1n(c2=O)Cc2cc3cc(O)ccc3nc2-1` [10-hydroxycamptothecin] (10 µM) are -0.13 and 103% (inactive).
The corresponding values for `C[C@H](N)Cc1c[nH]cn1` [alpha-methylhistamine-dihydrobromide-(S)-(+)] (10 µM) are 0.17 and 99% (inactive).
Consider `CCCCC[C@H](O)/C=C/[C@H]1[C@H](O)CC(=O)[C@@H]1C/C=C\CCCC(=O)O` [dinoprostone] (10 µM), for which the morphology score in experiment [1] came to 0.144. Moreover, in experiment [2], the SARS-CoV-2 infection rate is 95.5% (inactive).
`COc1ccc(CC(=O)NC(/N=C(\NC#N)Nc2cccc3ncccc23)C(C)(C)C)cc1OC` (configuration not stated) (10 µM) gave a morphology score in experiment [1] of 0.297. Besides, in experiment [2], the SARS-CoV-2 infection rate is 97% (inactive).
Turning to `COc1ccc(F)c(F)c1C(=O)c1cnc(NC2CCN(S(C)(=O)=O)CC2)nc1N` (10 µM), the morphology score in experiment [1] is -0.352. Moreover, the SARS-CoV-2 infection rate in experiment [2] was 118% (inactive).
The corresponding values for `CS(=O)(=O)c1ccc(-c2nnc(/C=C/c3nnc(-c4ccc(C#N)cc4)o3)n2-c2ccccc2Cl)nc1` (10 µM) are 0.0833 and 99% (inactive).
As to `c1ccc(NCc2ccc(CNc3ccccn3)cc2)nc1` (10 µM), in experiment [1], the morphology score is -0.0443. In addition, in experiment [2], the SARS-CoV-2 infection rate is 102% (inactive).
For `CC(=O)OC[C@H]1O[C@@H]([S-])[C@H](OC(C)=O)[C@@H](OC(C)=O)[C@@H]1OC(C)=O.CCP(CC)CC.[Au+]` [auranofin] (0.833333 µM) the same measures were 0.3 and 79% (inactive).
For `C[C@]12CC[C@H]3[C@@H](CC[C@@]45O[C@@H]4C(O)=C(C#N)C[C@]35C)[C@@H]1CC[C@@H]2O` [trilostane] (10 µM) the same measures were -0.0579 and 104% (inactive).
The corresponding values for `Cc1cccc(C)c1NC(=O)C1CCCCN1C` (configuration not stated) [mepivacaine] (10 µM) are 0.171 and 97.5% (inactive).
In experiment [1], `O=C(O)c1ccccc1Nc1cccc(OCc2ccc3ccccc3n2)c1` (10 µM) showed a morphology score of 0.0319. In experiment [2], the SARS-CoV-2 infection rate was 95.5% (inactive).
The corresponding values for `c1ccc(N2CCN(Cc3nc4ccccc4[nH]3)CC2)nc1` (10 µM) are 0.136 and 104% (inactive).
The corresponding values for `Cc1c(C2CCN(CCc3ccccc3)CC2)noc1-c1ccc(Cl)cc1` (10 µM) are 0.195 and 84% (inactive).
The corresponding values for `CCNCc1cc(C(C)(C)C)c(O)c(C(C)(C)C)c1` (10 µM) are 0.195 and 99% (inactive).
On to `CN(C)CCOC(=O)COc1ccc(Cl)cc1` [meclofenoxate] (10 µM), for which the morphology score in experiment [1] was -0.0664. Also, the SARS-CoV-2 infection rate in experiment [2] was 90.5% (inactive).
In the case of `Cc1noc2c1-c1ccccc1C(c1ccc(Cl)cc1)=N[C@H]2CC(N)=O` (10 µM), in experiment [1], the morphology score was -0.0562. For the same molecule, the SARS-CoV-2 infection rate in experiment [2] was 108% (inactive).
As to `C[C@]12C=CC(=O)C=C1CC[C@@H]1[C@@H]2[C@@H](O)C[C@@]2(C)[C@H]1CC[C@]2(O)C(=O)COP(=O)(O)O` [prednisolone-sodium-phosphate] (10 µM), the morphology score in experiment [1] was -0.0179. For the same molecule, the SARS-CoV-2 infection rate in experiment [2] was 93.5% (inactive).
The corresponding values for `Cc1cc(C#N)cc(C)c1Oc1nc(Nc2ccc(C#N)cc2)nc(N)c1Br` [etravirine] (10 µM) are 0.364 and 98% (inactive).
The corresponding values for `Cc1cc([N+](=O)[O-])ccc1NS(=O)(=O)c1cc(Cl)ccc1Cl` (0.833333 µM) are 0.153 and 101% (inactive).
As for `Nc1nccc(/C=C/c2ccccc2)n1` (10 µM), the morphology score in experiment [1] worked out at 0.324. Besides, the SARS-CoV-2 infection rate in experiment [2] was 93% (inactive).
In experiment [1], `CC1(C)[C@@H]2C[C@@H](O)[C@@](C)(O)[C@H]1C2` [2,3-cis/exo-pinanediol] (10 µM) came in with a morphology score of 0.0892. Further, the SARS-CoV-2 infection rate in experiment [2] was 95.5% (inactive).
As for `Cc1nnsc1C(=O)Nc1ccc(-n2nc(C(F)(F)F)cc2C(F)(F)F)cc1` (10 µM), the morphology score in experiment [1] was -0.0783. Also, the SARS-CoV-2 infection rate in experiment [2] was 106% (inactive).
In turn, `C=CC(=O)N1CCN(C(=O)CNc2cc(I)c(Cl)cc2O)CC1` [K-Ras(G12C)-inhibitor-12] (10 µM) yielded a morphology score in experiment [1] of -0.138. For the same molecule, the SARS-CoV-2 infection rate in experiment [2] was 111% (inactive).
The corresponding values for `COc1ncc(-c2ccc3c(Nc4cc(Oc5cc(F)cc(F)c5)cc(C(=O)O)c4)c(S(=O)(=O)NC4CC4)cnc3c2)c(OC)n1` (10 µM) are -0.00104 and 109% (inactive).
For `C[C@@H]1CN(CC(=O)Nc2ccc3c(c2)Cc2cccc(-c4cc(=O)cc(N5CCOCC5)o4)c2S3)C[C@H](C)O1` (10 µM) the same measures were 0.618 and 60% (active).
For `Cc1ccc(S(=O)(=O)Cc2nc(-c3ccc(C(=O)NCc4cccnc4)cc3)oc2C)cc1` (0.833333 µM) the same measures were -0.146 and 93% (inactive).
For `CN1CCC[C@@H]1CCO[C@](C)(c1ccccc1)c1ccc(Cl)cc1` [clemastine] (10 µM), in experiment [1], the morphology score amounted to 0.677. In experiment [2], the SARS-CoV-2 infection rate is 26.5% (active).
